In the supplement of paper PMC10498489:
Among all 2,300 compounds or so, about 330 (14%) showed activity.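 The calls were made as follows: active = median modified Z-score above 1.96; inactive = 1.96 or below.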 Only a sample is shown.

test system: HepG2 Srxn1-GFP reporter cells (+30 nM CDDO-Me); experiment: Srxn1-GFP intensity median modified Z-score relative to plate median; higher = stronger NRF2 / oxidative stress reporter activation, active = hit call of the paper; details: 10 µM; exposure time: 24h
How it was run: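 Each value is the replicate median of a per-plate modified Z-score for GFP intensity in HepG2 Srxn1-GFP BAC reporter cells. The cells (20,000 per well, 96-well plates, three replicate plates) received compound at 10 μM together with an NRF2 activator at 30 nM for 24 h, in ≤0.1% DMSO. Cytoplasmic GFP was quantified per cell from confocal images of formaldehyde-fixed, Hoechst-stained cells, leaving out images with fewer than 100 cells, and scaling used 1.4826 × median absolute deviation.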

Srxn1-GFP intensity median modified Z-score, active:
Cc1cc(C(C)(C)CC(C)(C)C)ccc1OCCOCC[N+](C)(C)Cc1ccccc1 [euspeclibcmpd556] 24
CC=C(C1=CC(=O)C(OC)=CC1=O)c1ccccc1 [euspeclibcmpd1693] 3.26
Clc1ccc(CCC(Cn2ccnc2)Sc2c(Cl)cccc2Cl)cc1 (configuration not stated) [euspeclibcmpd650] 26.7
COc1c(-c2coc3cc4c(cc3c2=O)CC(OC(C)=O)C(C)(C)O4)ccc2c1C=CC(C)(C)O2 (configuration not stated) [euspeclibcmpd1654] 13.6
COc1ccc2cc3[n+](cc2c1OC)CCc1cc2c(cc1-3)OCO2 [euspeclibcmpd1051] 6.03
N=c1[nH]c(=S)c2ncn(C3O[C@H](CO)[C@@H](O)[C@H]3O)c2[nH]1 (some centres not stated) [euspeclibcmpd1778] 41.1
O=C(O)c1cc2cc(Cl)ccc2[nH]1 [euspeclibcmpd2020] 1.97
O=C(C=Cc1ccc(O)cc1)c1ccc(O)cc1O [euspeclibcmpd1984] 13.1
C=CCOC(Cn1ccnc1)c1ccc(Cl)cc1Cl (configuration not stated) [euspeclibcmpd2390] 6.42
Cc1[nH]c(C)c(Cl)c(=O)c1Cl [euspeclibcmpd744] 6.67
N=C(N)c1ccc(OCCCCCOc2ccc(C(=N)N)cc2)cc1 [euspeclibcmpd1040] 12.5
COC1=CC(=O)C(=O)C=C1C=CCc1ccccc1 [euspeclibcmpd1419] 9.05
Cc1c(Cl)cccc1Nc1ccccc1C(=O)O [euspeclibcmpd1068] 4.04

Srxn1-GFP intensity median modified Z-score, inactive:
C=CC[S+]([O-])CC(N)C(=O)O (configuration not stated) [euspeclibcmpd2346] -0.228
COc1ccc(C2COc3c(ccc(O)c3OC)C2)c(OC)c1O (stereo not drawn) [euspeclibcmpd1831] 1.65
CCN(CC)CCOCCOC(=O)C1(c2ccccc2)CCCC1 [euspeclibcmpd389] -0.0174
COc1ccc2oc(-c3ccccc3)c(OC)c(=O)c2c1 [euspeclibcmpd1782] 1.28
N=c1[nH]c(=O)c2nc(CNc3ccc(C(=O)NC(CCC(=O)O)C(=O)O)cc3)cnc2[nH]1 (configuration not stated) [euspeclibcmpd579] 0.101
CC(=O)OC1CC(OC(C)=O)C2(C)C(CC(OC(C)=O)C3(C)C2CCC2(C)C(c4ccoc4)OC(=O)C4OC423)C1(C)C (stereo not drawn) [euspeclibcmpd1940] 0.483
CC1(C)SC2C(NC(=O)C(N)c3ccccc3)C(=O)N2C1C(=O)O (configuration not stated) [euspeclibcmpd2081] -0.172
CCOC(=O)C(CCc1ccccc1)NC(C)C(=O)N1CCCC1C(=O)O (configuration not stated) [euspeclibcmpd421] 0.166
CC(C)(S)C(N)C(=O)O (stereo not drawn) [euspeclibcmpd968] 0.0726
CCCCCC(=O)Cc1cc(O)cc(O)c1C(=O)Oc1cc(CC(=O)CCCCC)c(C(=O)O)c(OC)c1 [euspeclibcmpd1619] -0.366
CC(=O)Nc1ccc(S(=O)(=O)N=c2o[nH]c(C)c2C)cc1 [euspeclibcmpd798] -0.176
O=c1[nH]c(=O)n(C2C[C@@H](O)[C@@H](CO)O2)cc1F (stereo partly drawn) [euspeclibcmpd516] 1.56
CC(=O)O[C@H]1C[C@@H](OC(C)=O)C(C)(C)C2C[C@@H](OC(C)=O)[C@@]3(C)C4=CC(=O)O[C@@H](c5ccoc5)[C@]4(C)CCC3[C@]21C (some centres not stated) [euspeclibcmpd1532] 0.0053
N=c1[nH]ccs1 [euspeclibcmpd1106] 0.0281
COC(=O)CCC(C)[C@H]1CCC2C3C(C[C@H](O)[C@@]21C)[C@@]1(C)CC[C@@H](O)C[C@H]1C[C@H]3O (some centres not stated) [euspeclibcmpd1539] -0.423
CC(C)=CCC/C(C)=C/CC/C(C)=C/CC/C(C)=C/CC/C(C)=C/CC/C(C)=C/CC/C(C)=C/CC/C(C)=C/CC/C(C)=C/CO [euspeclibcmpd1640] -0.00439
CN(CCOc1ccc(Cc2sc(=O)[nH]c2O)cc1)c1ccccn1 [euspeclibcmpd2243] 0.517
NCCSSCCN [euspeclibcmpd2395] -0.505
C=C[C@@](C)(O)CCC1C(=C)C[C@H](O)C2C(C)(C)CCCC12C (some centres not stated) [euspeclibcmpd2065] 0.497
COc1ccccc1O [euspeclibcmpd1265] -0.0107
CC1(C)C(C(=O)O)N2C(=O)C[C@H]2S1(=O)=O (stereo partly drawn) [euspeclibcmpd473] -0.4
CCC(C)CCCCC(=O)NC(CCN)C(=O)NC(C(=O)NC(CCN)C(=O)NC1CCNC(=O)C(C(C)O)NC(=O)C(CCN)NC(=O)C(CCN)NC(=O)C(CC(C)C)NC(=O)C(Cc2ccccc2)NC(=O)C(CCN)NC1=O)C(C)O (configuration not stated) [euspeclibcmpd239] 0.328
COc1cc2[nH]c(N3CCN(C(=O)c4ccco4)CC3)nc(=N)c2cc1OC [euspeclibcmpd1302] -0.393
O=C(COC(=O)C12CC3CC(C1)CC(c1ccccc1)(C3)C2)Nc1ncc(C(F)(F)F)cc1Cl 1.42
Cc1cc(=O)oc2cc(O)ccc12 [euspeclibcmpd929] 0.128
COc1cc(C)c(C(=O)O)c(O)c1 [euspeclibcmpd2356] -0.209
CC(C)[N+]1(C)C2CC[C@H]1C[C@@H](OC(=O)C(CO)c1ccccc1)C2 (some centres not stated) [euspeclibcmpd162] 0.508
Cc1ccc(N2CC(C(=O)NCCCn3ccnc3)CC2=O)c(F)c1 (configuration not stated) 1.07
CC(=O)Nc1ccc(OC(C)=O)cc1 [euspeclibcmpd1187] -0.386
CO[C@@]1(NC(O)=c2sc(=C(C(N)=O)C(=O)O)s2)C(=O)N2C(C(=O)O)=C(CSc3nnnn3C)CSC21 (some centres not stated) [euspeclibcmpd474] -0.0789
COc1ccc(C(=O)NCc2ccc(CN(C)C)cc2)cc1OC 0.376
CC(C)(C)CC(=O)OCC(=O)[C@@]1(O)CCC2C3CC=C4CC(=O)C=C[C@]4(C)C3[C@@H](O)C[C@@]21C (some centres not stated) [euspeclibcmpd2328] -0.406
CC(=O)N=c1[nH]nc(S(N)(=O)=O)s1 [euspeclibcmpd48] 0.382
CCC(C)[C@H]1O[C@]2(CC[C@@H]1C)C[C@@H]1C[C@@H](C/C=C(\C)[C@@H](OC3C[C@H](OC)C(O[C@H]4C[C@H](OC)[C@@H](O)[C@H](C)O4)[C@H](C)O3)[C@@H](C)/C=C/C=C3\CO[C@@H]4[C@H](O)C(C)=CC(C(=O)O1)[C@]34O)O2 (some centres not stated) [euspeclibcmpd982] 0.921
COc1cccc2c(O)c3c(O)c4c(c(O)c3c(O)c12)=C(OC1C[C@H](N)[C@H](O)[C@H](C)O1)C[C@](O)(C(=O)CO)C=4 (some centres not stated) [euspeclibcmpd2291] 0.455
Cc1ccc(Cl)c2cccnc12 1.45
O=C1C(CCC(O)c2ccc(F)cc2)[C@@H](c2ccc(O)cc2)N1c1ccc(F)cc1 (some centres not stated) [euspeclibcmpd714] 1.03
Cn1cc(O)[nH]c1=N [euspeclibcmpd1004] -0.153
CS(=O)(=O)c1ccc(-c2coc(O)c2-c2ccccc2)cc1 [euspeclibcmpd2038] -0.358
CCCc1cc(C(N)=S)ccn1 [euspeclibcmpd1165] -0.267
CC1OC1P(=O)(O)O (configuration not stated) [euspeclibcmpd2281] -0.455
Cc1ccc(O)cc1 [euspeclibcmpd76] -0.159
O=C(N/N=C/c1ccc([N+](=O)[O-])o1)c1ccc(O)cc1 [euspeclibcmpd1226] 0.949
N=c1[nH]c(=O)c2ncn(CCC(CO)CO)c2[nH]1 [euspeclibcmpd464] 0.273
CC(=O)N[C@H]1[C@H]([C@H](O)[C@H](O)CO)O[C@](O)(C(=O)O)C[C@@H]1O [euspeclibcmpd2223] -0.0326
CCCCCCCCCCC[C@@H](C[C@H]1OC(=O)C1CCCCCC)OC(=O)C(CC(C)C)NC=O (some centres not stated) [euspeclibcmpd681] -0.557
c1ccc(C2CN3CCSC3=N2)cc1 (stereo not drawn) [euspeclibcmpd2122] 1.03
C[n+]1cc2c3c(ccc2c2ccc4cc5c(cc4c21)OCO5)OCO3 [euspeclibcmpd10] 0.32
COc1cc([C@H]2Oc3cc(C4Oc5cc(O)cc(O)c5C(=O)C4O)ccc3O[C@@H]2CO)ccc1O (some centres not stated) [euspeclibcmpd2298] -0.00238
CC1(C)SC2C(NC(=O)[C@@H](NC(=O)N3CCNC3=O)c3ccccc3)C(=O)N2C1C(=O)O (some centres not stated) [euspeclibcmpd2116] -0.415
CC1=C(CC(=O)O)c2cc(F)ccc2C1=Cc1ccc([S+](C)[O-])cc1 (configuration not stated) [euspeclibcmpd284] -0.29
COc1ccc(-c2cc(=O)c3c(O)c(OC)c(O[C@H]4O[C@H](CO[C@@H]5O[C@@H](C)[C@H](O)[C@@H](O)[C@H]5O)[C@@H](O)[C@H](O)[C@H]4O)cc3o2)cc1 [euspeclibcmpd1421] -0.512
NCCC(=O)NC(Cc1c[nH]cn1)C(=O)O (stereo not drawn) [euspeclibcmpd1431] -0.178
O=C(O[C@@H]1Cc2c(O)cc(O)cc2O[C@@H]1c1cc(O)c(O)c(O)c1-c1c([C@H]2Oc3cc(O)cc(O)c3C[C@H]2OC(=O)c2cc(O)c(O)c(O)c2)cc(O)c(O)c1O)c1cc(O)c(O)c(O)c1 [euspeclibcmpd2312] -0.214
